Screens deposited in PubChem by The Scripps Research Institute Molecular Screening Center.
DAX1 inh-1: DAX1 (NR0B1) inhibition, primary screen | HEK293T StAR-luciferase reporter, SF-1/DAX-1 repression relief | inhibition, % at 6.8 µM | hit rate 1.1% among 370,000;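 active = inhibition above the mean over all tested compounds plus 3 SD, cut at about 3.6% in these data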;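 note: 0% = DAX-1 cells with DMSO and 100% = cells lacking DAX-1 with DMSO; higher inhibition means more luminescence from relief of DAX-1 repression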
hcDAF-12 act: activates DAF-12 receptor from parasite H. contortus | HEK293 hcDAF-12 lit1-tk-luc reporter, luminescence; 0% DMSO, 100% Δ7-dafachronic acid | activation, % at 6.8 µM | hit rate 1.4% among 370,000 | AID 652067;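 active = activation above the mean of all tested compounds plus 3 SD, cut at about 5.5% in these data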;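 note: 100% = response to 3 µM Δ7-dafachronic acid high control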
ssDAF-12 act: S. stercoralis DAF-12 activation, primary screen; HEK293 ssDAF-12/GRIP1 lit1-tk-luc reporter, luminescence; % of 3 µM dafachronic acid response; activation, % at 6.8 µM; hit rate 1% among 370,000; AID 652126;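 active = activation above the mean over all tested compounds plus 3 SD, cut at about 0.9% in these data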;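 note: 0% = DMSO-only wells and 100% = 3 µM delta7-dafachronic acid wells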
DAX1 inh-2: inhibitors of human orphan nuclear receptor DAX1 (NR0B1). inhibition, % at 6.75 µM. P51843. hit rate 0.99% among 340,000. AID 504766. HEK293 Gal4-DAX1 luciferase reporter, luminescence;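 active = inhibition above the mean over all tested compounds plus 3 SD, cut at about 4.2% in these data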;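 note: 0% = DAX1-transfected cells with DMSO and 100% = empty-vector control cells with DMSO; inhibition shows as a rise in luminescence from relieved DAX1 repression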
Target sequence (P51843 207-470 limits assumed): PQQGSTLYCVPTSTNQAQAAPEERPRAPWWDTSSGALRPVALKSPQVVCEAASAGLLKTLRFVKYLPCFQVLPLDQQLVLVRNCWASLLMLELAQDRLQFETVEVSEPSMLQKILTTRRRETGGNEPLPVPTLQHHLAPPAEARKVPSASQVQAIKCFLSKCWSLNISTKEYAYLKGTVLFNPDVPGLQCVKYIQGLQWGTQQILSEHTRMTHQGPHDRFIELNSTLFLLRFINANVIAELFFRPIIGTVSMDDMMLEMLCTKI
hgDAF12 agonist: agonists of H. glycines DAF-12 nuclear receptor | hit rate 1.8% among 370,000 | activation, % at 6.8 µM | HEK293 GAL4-hgDAF12 UAS-luciferase reporter, agonist luminescence; normalized to butyrate control;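 active = activation above a cutoff set at the mean of all screened compounds plus 3 SD, cut at about 10% in these data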;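 note: 0% = DMSO wells and 100% = sodium butyrate wells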
hgDAF12 ag: hgDAF-12 agonism, confirmation assay. shares compounds with hgDAF12 agonist. HEK293 GAL4-hgDAF12 luciferase reporter, agonist mode; percent of butyrate response. activation, % at 6.8 µM. hit rate 80% among 3,300;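 active = mean activation over triplicate wells above the hit cutoff derived from the earlier primary screen, cut at about 11% in these data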;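 note: 0% = DMSO low control and 100% = 2 mM sodium butyrate high control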
LXRb DAF12 ctr: activates human LXR-beta, counter-screen for DAF-12 agonists. shares compounds with hgDAF12 agonist. 3,300 tested, under 10 active. activation, % at 6.8 µM. HEK293 Gal4-LXR luciferase reporter, 24 h;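 active = mean activation of the triplicate above a set limit carried over from the primary screen, none filed active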
* = called active by the depositor; . = no result shown. A selection: hits, their analogues and other compounds. The true share with any hit is near 4.1%.

SMILES | DAX1 inh-1 | hcDAF-12 act | ssDAF-12 act | DAX1 inh-2 | hgDAF12 agonist | hgDAF12 ag | LXRb DAF12 ctr
O=C(NNC1=NCCCCC1)Nc1cccc(Cl)c1 | 2 | 5 | 0 | 1 | 19* | 18* | 0
Cc1ccc(N2CCN(S(=O)(=O)c3c(C)noc3C)CC2C)cc1 (stereo unspecified) | 0 | -2 | 0 | 1 | 1 | . | .
O=C(COc1ccc2c(c1)OCO2)Nc1ccc(Cl)cn1 | 1 | 2 | -1 | 1 | 9 | . | .
Cc1cc(OCC(=O)N2CCOCC2)ccc1[N+](=O)[O-] | 2 | 4 | 0 | 5.2* | 15* | 8 | 0
N/C(=N\OC(=O)c1ccc2c(c1)OCO2)c1cccc(Br)c1 | 1 | 2 | 0 | 0 | 6 | . | .
C/C(N)=C(/C#N)C(=O)CSc1nnc(-c2ccc3c(c2)OCO3)o1 | 5.9* | 6.0* | 1.0* | 2 | 19* | 12* | 1
COC(=O)[C@]12C[C@H](CC(=O)N3CCN(C(=O)C4CC4)CC3)C(=O)N(Cc3ccc(Cl)cc3Cl)C1=C[C@H](COCc1ccccc1)O[C@@H]2C | -1 | -3 | -1 | . | 0 | . | .
O=C(Nc1ccccc1)O/N=C/c1ccc(F)cc1 | 3 | 4 | 0 | 3 | 15* | 16* | 1
Oc1c(C=NCc2ccccc2)sc2ccccc12 | 1 | 4 | 0 | 12* | 15* | 16* | 0
CC1(C(=O)NS(=O)(=O)Cc2ccccc2C(F)(F)F)CCN1C(=O)c1ccccc1 (stereo unspecified) | 0 | 0 | -1 | . | 1 | . | .
COc1ccc(N2C(=O)c3ccccc3NC23CCCC3)cc1 | 4.5* | 4 | 0 | 0 | 14* | 9 | 0
Cn1cc(SCC(=O)Nc2nccs2)c2ccccc21 | 4.4* | 2 | 0 | 3 | 20* | 14* | 0
CCOc1ccc(C(C)=O)cc1COC(=O)CNC(=O)C12CC3CC(CC(C3)C1)C2 | -4 | -1 | -1 | -1 | 1 | . | .
Fc1ccc(Nc2nc3ccccc3s2)cc1 | 3 | 5 | 0 | 3 | 26* | 12* | 0
Cn1cccc1/C=C1\SC(=O)N(c2ccccc2)C1=O | 2 | 3 | 0 | 3 | 16* | 20* | 1
Cc1cc(/C=C2\SC(=S)NC2=O)c(C)n1-c1ccc(O)cc1 | 3 | 4 | 0 | 0 | 14* | 9 | 1
O=c1cc(-c2ccccc2)oc2ccc(O)cc12 | 2 | 3 | -1 | 7.8* | 17* | 14* | 1
CC1CCCC(NC(=O)c2cc(S(=O)(=O)N3CCCCC3)c[nH]2)C1C (stereo unspecified) | 1 | -1 | -1 | . | -3 | . | .
COC(=O)C[C@H]1CC[C@@H]2[C@H](COc3ccc(NC(=O)c4ccccc4OC)cc3C(=O)N2C)O1 | 0 | -2 | 0 | . | 15* | 0 | 0
Cc1nnc(NC(=O)c2ccc(-c3ccc(Cl)cc3)o2)s1 | 1 | -2 | -1 | 0 | -2 | . | .
CCCNC(=O)C1(C)CCN(CCS(=O)(=O)c2ccc(C)cc2)C1 (stereo unspecified) | -3 | 1 | 0 | . | 0 | . | .
Cn1c(Cn2c(=O)sc3ccccc32)nnc1SCC(=O)NC1CCCCC1 | . | . | . | 2 | . | . | .
CCc1ccc(-c2csc(NC(=O)Oc3ccccc3)n2)cc1 | 3 | 1 | 0 | 1 | 15* | 6 | 0
C[C@H]1C(=O)CC[C@@]23CCCN2C(=O)CCC[C@@H]13 | . | -1 | -2 | . | -1 | . | .
Cc1ccc(-c2cc(C(=O)Nc3cccnc3)[nH]n2)c(O)c1C | 1 | 1 | -1 | 5.7* | 14* | 16* | 1
COc1ccc(S(=O)(=O)N2N=C(c3cccc(NS(C)(=O)=O)c3)CC2c2ccco2)cc1 (stereo unspecified) | -1 | -2 | -1 | -1 | -2 | . | .
CCc1ccc(/C=N\NC(=O)c2ccc(Br)o2)s1 | 3 | 3 | 0 | 2 | 15* | 13* | 0
COc1ccc2c(c1OC)C(CC(C)=O)N1CCc3cc4c(cc3C1C2=O)OCO4 (stereo unspecified) | 0 | 0 | 0 | . | -2 | . | .
